ELG1 genotox = inducers of genotoxicity in HEK293T ELG1-luciferase cells | HEK293T ELG1-luciferase reporter, luminescence, 16 h | Potency, µM (series often up to 46 µM), inactives show at the highest dose activity change, positive = activation, usual class: activators | 1.3% of 330,000 active; note: % of control where 0% means no effect; nearly all actives have a fitted effect of over 60% in size
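Luminescence read-out: rising ELG1-luciferase signal, reflecting elevated ELG1 protein under genetic stress, flags genotoxic compounds. Cells were treated for 16 hr at 37 °C before ONE-Glo detection.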
SMN2 splice enh = SMN2 splice variant enhancement; Potency, µM (doses to about 46.1 µM), for inactives: top-dose activity change, positive = activation, actives largely listed as activators; 2.8% of 210,000 active; HEK293 SMN2-luciferase splicing reporter, luminescence, 30-36 h; AID 1458; note: % of control where 0% means no effect; nearly all actives have a fitted effect of over 55% in size
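qHTS luciferase splicing reporter: luminescence rises when SMN2 exon 7 is included in transfected HEK293 cells. Compound exposure lasted 30-36 h at 37C, with 4.5 mM final sodium butyrate as control, followed by a ONE-Glo read.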
Rab9 prom act = activates the Rab9 promoter. Huh7 Rab9 promoter-luciferase reporter, luminescence, 24 h. Potency, µM (doses to about 9.22 µM), without a hit: at the top dose activation, negative = inhibition, hits mostly activators. 2.8% of 320,000 active. AID 485297; note: % of control where 0% means no effect; nearly all actives have a fitted effect of over 60% in size
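Using Huh7 cells stably transfected with Rab9 promoter–luciferase, compounds were incubated 24 h at 37 °C, 5% CO2; luciferase luminescence was read 10 min after reagent addition.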
NPC1 prom act = NPC1 promoter activation. Potency, µM (series often up to 9.22 µM), without a hit: top-dose activation, hits mostly activators. 2.4% of 320,000 active. Huh7 NPC1 promoter luciferase reporter, 24 h; note: % of control where 0% means no effect; nearly all actives have a fitted effect of over 60% in size
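Readout is luciferase luminescence, reflecting NPC1 promoter activation in stably transfected Huh7 cells after 24 h compound exposure at 37 °C in reduced-serum medium with 10% FBS.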
FLuc modulator = firefly luciferase modulation, counter-screen for miR-21 project; P08659; 6.9% of 360,000 active; Potency, µM (series often up to 57.5 µM), for the others: top-dose activity change, negative = inhibition, actives largely listed as inhibitors; purified FLuc, Km substrates, luminescence inhibition; AID 588342;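 note: plate controls were vehicle for no effect and reference inhibitor for full effect; nearly all actives have a fitted effect of over 55% in size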
Target sequence (P08659 whole entry, looked up): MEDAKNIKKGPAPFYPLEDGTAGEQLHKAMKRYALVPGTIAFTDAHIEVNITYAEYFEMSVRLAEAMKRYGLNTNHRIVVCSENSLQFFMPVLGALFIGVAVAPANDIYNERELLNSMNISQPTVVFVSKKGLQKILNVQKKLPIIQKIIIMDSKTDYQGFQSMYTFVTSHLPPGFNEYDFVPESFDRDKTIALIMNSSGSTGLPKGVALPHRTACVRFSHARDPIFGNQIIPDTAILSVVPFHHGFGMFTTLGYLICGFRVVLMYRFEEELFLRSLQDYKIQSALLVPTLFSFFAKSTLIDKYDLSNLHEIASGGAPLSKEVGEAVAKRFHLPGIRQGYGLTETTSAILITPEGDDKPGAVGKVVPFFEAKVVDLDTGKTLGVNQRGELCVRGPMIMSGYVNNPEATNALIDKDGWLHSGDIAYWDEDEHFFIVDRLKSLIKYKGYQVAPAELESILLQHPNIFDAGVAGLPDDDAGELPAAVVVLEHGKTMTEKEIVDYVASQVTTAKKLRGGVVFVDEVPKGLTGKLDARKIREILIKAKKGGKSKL
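Purified P. pyralis luciferase (10nM final) with 10uM D-luciferin and 10uM ATP (Km levels) in 50mM Tris acetate pH 7.5, 10mM Mg acetate, 0.01% Tween-20, 0.05% BSA; qHTS 6-point titration, ~60 µM downward; luminescence read.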
ELG1 DNA repair = ELG1-dependent DNA repair inhibition; 2.3% of 330,000 active; HEK293T ELG1-luciferase reporter, luminescence, 16 h; DNA damage induced by 5-fluorouridine; Potency, µM (titrated, usually from 46.1 µM), for inactives: at the top dose activity change, negative = inhibition, actives largely listed as inhibitors; AID 504467; note: % is set by controls: 0 for no effect and ±100 for the full control effect; nearly all actives have a fitted effect of over 55% in size
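Overnight (16 hr) co-exposure of 2,000 cells/well to 5-fluorouridine and compound at 37 °C preceded detection. Luciferase was quantified via ONE-Glo luminescence; loss of signal denotes inhibition.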
* = called active by the depositor; ? = inconclusive; . = not tested or not shown; [ ] = another dose, or the depositor's remark. Rows were chosen to be rich in hits. Some 9.2% of all compounds tested hit in one or more screens of this group. Calls come from the whole dose curve; as a rule, active = well fitted curve in the direction sought with a large enough effect; inconclusive = small, poorly fitted or top-dose-only effect, or another doubt; inactive = no such curve, though single readings can be large; an effect the other way counts as inactive or inconclusive. Potency is the fitted concentration of half-maximal effect.

SMILES	ELG1 genotox	SMN2 splice enh	Rab9 prom act	NPC1 prom act	FLuc modulator	ELG1 DNA repair
COc1cc(NC(=O)CCc2nc3cccnc3n2Cc2cccs2)cc(OC)c1OC	.	-8%	.	.	-11%	.
Cc1nn(-c2ccccc2)c(N2CCCC2)c1/C=N/NC(=O)c1ccccc1O	-4%	13%	-6%	-2%	-16%	-11%
O=C(Nc1nnc(-c2ccccc2Cl)o1)c1cccnc1	?	?	?	?	19µM*	?
Cc1cccc(Cc2c(C)nc3nc(SCc4cccc(F)c4)nn3c2C)c1	.	.	.	.	-6%	.
O=C(CCC1CCCC1)NNC(=O)c1cc2ccccc2cc1O	-5%	.	-2%	1%	-1%	7%
Cc1cccc(C(=O)N2CCCC(CCC(=O)N3CCN(c4ccccn4)CC3)C2)c1C (stereo not given)	-16%	.	-7%	-24%	-1%	?
COc1ccc(NC(=O)CN(C)C(=O)c2ccc3ccccc3n2)cc1	1%	.	.	.	.	5%
CS(=O)(=O)N(CC(=O)N1CCc2ccccc2C1)c1ccccc1Br	1%	.	0%	-3%	4%	5%
O=C(Nc1cccc(Cl)c1)Nc1ccc2c(c1)OCO2	15%	10µM*	1.6µM*	2.5µM*	6.7µM*	?
COc1ccc(NC(=S)c2ccc3ccccc3n2)cc1	?	.	4µM*	3.2µM*	13µM*	?
CCc1ccc(CNC(=O)C2CCN(c3nc4ccccc4nc3C(F)(F)F)CC2)cc1	.	.	.	.	-8%	.
CCCCn1c(=NC(=O)c2cc3ccccc3o2)c(C(=O)OCC)cc2c(=O)n3ccccc3nc21	.	-3%	.	.	-5%	.
COc1ccc2nc(NC(=O)c3ccc(-n4nc(C)cc4C)cc3)sc2c1	11%	-23%	7%	-2%	0%	?
COc1ccc(CC(=O)Nc2cccc(C(=O)Nc3cccc(C)c3)c2)cc1	5%	.	0%	-2%	-6%	-11%
CCOc1ccc(-c2cc(C(=O)N/N=C/c3cccnc3)c3ccccc3n2)cc1	16%	.	?	-9%	0.38µM*	?
COc1ccccc1/C=C(\NC(=O)c1ccccc1)C(=O)NCc1ccco1	0%	.	-1%	-1%	2%	2%
COc1ccc(-c2csc(N=C(N)N)n2)cc1	?	29%	?	?	15µM*	?
O=C(CSc1nnc(NC(=O)c2ccc(F)cc2F)s1)NC1CCCC1	?	.	?	?	4.3µM*	?
O=C(C[n+]1cc(-c2ccc(F)cc2)n2c1CCC2)c1cccs1	?	.	2.5µM*	3.2µM*	2.4µM*	?
O=C(NC(C(=O)N/N=C/c1ccccc1)c1n[nH]c(=O)c2ccccc12)c1ccccc1 (stereo not given)	4%	.	?	0%	19µM*	0%
COC(=O)/C=C/c1cc(O)ccc1O	.	1%	.	.	.	.
CCOc1ccccc1CNC(=O)c1cccc(NC(=O)c2nsc3ccccc23)c1	.	.	.	.	6µM*	.
Cc1cccnc1NC(=O)c1ccc2c(c1)OCO2	11%	.	3%	-1%	-22%	?
Cc1ccc2[nH]c3c(c2c1)CCC3=O	?	16%	0%	2%	-2%	?
Cc1ccc(C(=O)NCC(c2cccnc2)N2CCc3ccccc3C2)cc1C (stereo not given)	.	.	.	.	2.7µM*	.
SMILES	ELG1 genotox	SMN2 splice enh	Rab9 prom act	NPC1 prom act	FLuc modulator	ELG1 DNA repair
COc1ccc(OC)c(/C=C2\SC(N3CCCC(C)C3)=NC2=O)c1 (stereo not given)	1%	.	-3%	6%	?	?
COC(=O)c1sccc1NC(=O)c1cccnc1	.	-7%	.	.	6%	.
COc1cccc([C@@H]2Oc3ccc(OC)cc3C(=O)[C@H]2OC(=O)NCc2ccc3c(c2)OCO3)c1	?	13%	?	-2%	6µM*	?
CC/C=C\C/C=C\C/C=C\C/C=C\C/C=C\CCC(=O)O[C@H](COCCCCCCCCCCCCCCCC)COP(=O)([O-])OCC[N+](C)(C)C	.	-4%	.	.	.	.
Cc1cnc(CNC(=O)C2CCC(=O)N(Cc3ccc(Cl)cc3)C2)[nH]1 (stereo not given)	2%	.	3%	1%	0%	6%
Cc1ccc(CN2CCN(Cc3cc4ccccc4o3)CC2CCO)cc1 (stereo not given)	-3%	.	6%	3%	-3%	-12%
O=c1c2ccccc2nnn1COc1ccc(Cl)cc1Br	?	?	3.2µM*	?	24µM*	?
O=C(O)CSc1nc2ccccc2[nH]1	-2%	-2%[9.22 µM]	6%	-4%	-1%	4%
Cc1nn(C(=O)c2cc3sccc3[nH]2)c(C)c1C	16%	?	?	?	3µM*	?
Cc1ccsc1/C=N\NC(=O)c1ccc2c(c1)OCO2	?	?	1.4µM*	1.4µM*	3.8µM*	?
CCN1CCN(C(=O)c2ccc(-c3nc4ccccc4s3)s2)CC1	14%	11µM*	2.2µM*	?	?	?
COc1ccc(-n2c(C)cc(/C=C(\C#N)C(=O)NCc3ccco3)c2C)cc1	0%	-7%	0%	8%	12µM*	-11%
CN(C)c1ccc(C(=O)Nc2nnc(C3=COCCO3)o2)cc1	14%	-7%	24%	21%	-17%	?
Cc1cc(C)nc(N2CCC(C(=O)NNC(=O)Cc3ccccc3)CC2)n1	0%	.	-1%	0%	0%	10%
Cc1ccc(OCC(=O)Nc2c(C(=O)c3ccc(Cl)cc3)oc3ccccc23)cc1C	.	-2%	.	.	1%	.
CCN(CC)S(=O)(=O)c1ccc(C(=O)N2CCN(CCN3C(=O)c4cccc5cccc(c45)C3=O)CC2)cc1	2%	-11%	-8%	-6%	1%	4%
Cc1ccccc1COc1ccc(-c2nnn(CC(=O)O)n2)cc1	3%	.	-1%	-10%	17µM*	14%
COC(=O)c1cccc(NC(=O)Cc2coc3cc(OC)ccc23)c1	0%	-41%	?	21%	17µM*	?
O=C(OCCN1CCOCC1)c1ccc2c(c1)OCCO2	.	?	.	.	24µM*	.
S=c1[nH]nc(-c2ccncc2)n1/N=C/c1cn(-c2ccccc2)nc1-c1ccccc1	17%	.	?	21%	2.7µM*	-4%
Cc1sc2nc(C3CCCCC3)nc(SCC(=O)N3CC(=O)Nc4ccccc43)c2c1C	0%	-14%	3%	0%	0%	-3%
CC(=O)Nc1nnc(SCC(=O)NC2CC2)s1	0%	.	1%	3%	0%	10%
